In all, about 1,300 compounds went through this assay and about 1,000 (77%) were called active. Another 7% or so got no clear call; they are omitted. The set was probably picked from earlier hits. Some of the results follow. Values without a mark were called inactive. Calls come from the whole dose curve; as a rule, active = well fitted inhibition curve with a large enough effect; inconclusive = small, poorly fitted or top-dose-only effect; inactive = no such curve, though single readings can be large or run the other way.
Test: qHTS of small molecules that selectively kill Giardia lamblia: Hit Validation.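 Note: viability measured as ATP content by luminescence so killing lowers signal; trophozoites exposed to compounds for 48 h anaerobically at 37 °C; nearly all actives have a fitted effect of over 65% in size.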
Settings: Giardia lamblia trophozoite viability, dose-response; series mostly up to 38.3 µM; activity change, negative = killing: at the top concentration
How it was run: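 Trophozoites 100 cells/well + cpd; 48 hrs, 37 deg C, anaerobic. ATPLite 1-Step added, 15-30 min RT, luminescence read (ATP-based viability).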
With CCC(=O)N1CCN(c2ccc(NC(=O)c3ccc([N+](=O)[O-])o3)cc2Cl)CC1 the Potency was 650 nM (active).
With Cc1ncc([N+](=O)[O-])n1CCOC(=O)c1ccc(Br)cc1 the Potency was 1160 nM (active).
With O=[N+]([O-])c1ccc(/C=[N+](\[O-])[C@@H]2CCCC[C@@H]2/[N+]([O-])=C/c2ccc([N+](=O)[O-])o2)o1 the Potency was 650 nM (active).
With Nc1ccc[n+](CC(=O)c2ccc(F)cc2)c1 the Potency was 2310 nM (active).
With COc1ccc(-n2nc([N+](=O)[O-])c(=NCc3ccc4c(c3)OCO4)n2O)cc1 the Potency was 14500 nM (active).
In the case of Cc1ccc(OCC(=O)Nc2cc(S(=O)(=O)N3CCOCC3)ccc2Cl)c([N+](=O)[O-])n1, the Potency is reported as 4100 nM (active).
In the case of Cc1ccc(-c2c(C(=O)N/N=C/C3CC=CCC3)nnn2-c2nonc2N)cc1 (centres undefined), the “activity change, negative = killing” value is reported as -19.1%.
With CC(C)C(=O)N1CCN(c2ccc(NC(=O)c3ccc([N+](=O)[O-])o3)cc2Cl)CC1 the Potency was 1030 nM (active).
In the case of Cc1cc(C)c(-n2[nH]nnc2=S)c(C)c1, the “activity change, negative = killing” value is reported as -11.9%.
With Cc1oc2c(c1C(=O)N1CCC(C)CC1)C(=O)c1ccccc1C2=O the Potency was 3650 nM (active).
For O=C(COc1cccnc1[N+](=O)[O-])Nc1cccc(S(=O)(=O)N2CCCCC2)c1, the Potency was 3650 nM (active).
In the case of O=C(Nc1ccccc1N1CCN(C(=O)c2ccccc2)CC1)c1ccc([N+](=O)[O-])o1, the Potency is reported as 818 nM (active).
In the case of O=C(Nc1cccc2ccccc12)c1ccc([N+](=O)[O-])s1, the Potency is reported as 2050 nM (active).
In the case of Cn1cccc1C1CCCN1CC(=O)Nc1ccc(F)c(F)c1F (centres undefined), the “activity change, negative = killing” value is reported as -3.96%.
In the case of O=C(COc1cccnc1[N+](=O)[O-])Nc1cc(S(=O)(=O)N2CCCCC2)ccc1Cl, the Potency is reported as 1450 nM (active).
For Cc1c(NC(=O)c2cc(-c3ccc(Cl)c(Cl)c3)on2)c(=O)n(-c2ccccc2)n1C, the “activity change, negative = killing” value was -4.32%.
With O=C(Nc1ccccc1N1CCOCC1)c1ccc([N+](=O)[O-])o1 the Potency was 1300 nM (active).
In the case of Cc1ncc([N+](=O)[O-])n1CCOC(=O)C12CC3CC(CC(C3)C1)C2, the Potency is reported as 1300 nM (active).
In the case of COc1cc2sc3cc(NCCCN4CCOCC4)ccc3c(=O)c2cc1OC, the Potency is reported as 5160 nM (active).
In the case of COCc1ccc(C(=O)N2CCCC(C(=O)c3ccc(Cl)cc3C)C2)o1 (centres undefined), the “activity change, negative = killing” value is reported as 23.6%.
For CC(C)C(=O)N1CCN(c2ccccc2NC(=O)c2ccc([N+](=O)[O-])o2)CC1, the Potency was 1160 nM (active).
With Cc1ccccc1NC(NC(=O)OCCn1c([N+](=O)[O-])cnc1C)C(Cl)(Cl)Cl (centres undefined) the Potency was 729 nM (active).
In the case of O=[N+]([O-])c1nn(-c2ccc3c(c2)OCCO3)n(O)c1=NCc1ccc(F)cc1, the Potency is reported as 4600 nM (active).
In the case of CCOC(=O)c1c(C)[nH]c(C)c1S(=O)(=O)N1CCN(c2ccc([N+](=O)[O-])cc2)CC1, the Potency is reported as 7290 nM (active).
For Cc1ncc([N+](=O)[O-])n1CCOC(=O)c1ccccc1, the Potency was 1030 nM (active).
With Cc1ccc(S(=O)(=O)N2CCN(C(=O)COc3ccc(C)nc3[N+](=O)[O-])CC2)c(C)c1 the Potency was 4100 nM (active).
For Cc1cccc(NC(=O)c2ccc([N+](=O)[O-])s2)c1C, the Potency was 3260 nM (active).
In the case of COc1ccc(S(=O)(=O)N2CCOCC2)cc1NC(=O)COc1cccnc1[N+](=O)[O-], the Potency is reported as 5790 nM (active).
For Cc1ccc(CN=c2c([N+](=O)[O-])nn(-c3ccc4c(c3)OCCO4)n2O)cc1, the Potency was 3650 nM (active).
For COc1cc(C(=O)NC(=S)Nc2ccc(Cl)cn2)cc(OC)c1OC, the “activity change, negative = killing” value was -7.19%.
In the case of COc1cc2nc(CN(C)Cc3ccc(C(C)(C)C)cc3)[nH]c(=O)c2cc1OC, the Potency is reported as 5160 nM (active).
With CCN1CCN(c2ccc(NC(=O)c3ccc([N+](=O)[O-])o3)cc2Cl)CC1 the Potency was 729 nM (active).
With O=C(Nc1cccc(Cl)c1N1CCOCC1)c1ccc([N+](=O)[O-])o1 the Potency was 1300 nM (active).
With CCC(=O)N1CCN(c2ccccc2NC(=O)c2ccc([N+](=O)[O-])o2)CC1 the Potency was 818 nM (active).
For COc1ccc(CN(C(=O)CSc2nnc(-c3ccc(OC)c(OC)c3)o2)c2ccc(F)cc2)cc1, the Potency was 3650 nM (active).
For CCOC(=O)C1CCN(C(=O)c2c(C)oc3c2C(=O)c2ccccc2C3=O)CC1, the Potency was 2050 nM (active).
For O=[N+]([O-])c1ccc(/C=[N+](\[O-])CCO)o1, the Potency was 1160 nM (active).
In the case of Cc1oc2c(c1C(=O)N1CCOCC1)C(=O)c1ccccc1C2=O, the Potency is reported as 3260 nM (active).
For Cc1ccc(NC(=O)COc2cccnc2[N+](=O)[O-])cc1S(=O)(=O)N1CCCCC1, the Potency was 4100 nM (active).
With Cc1ccc(-c2nc(-c3ccccc3)no2)c(Cl)c1 the Potency was 1630 nM (active).
With COc1cc2c3c(c1OC)C1(C=CC(=NNC(N)=O)C=C1)CC3N(C(C)=O)CC2 (centres undefined) the “activity change, negative = killing” value was 8.72%.
For C=CCOC(=O)C1=C(C)NC(=O)NC1c1ccc(O)cc1 (centres undefined), the “activity change, negative = killing” value was -3.51%.
For Cc1ncc([N+](=O)[O-])n1CCOC(=O)NC(Nc1ccc(F)cc1)C(Cl)(Cl)Cl (centres undefined), the Potency was 460 nM (active).
For Cc1ccn(-c2ccc(NC(=O)c3cccs3)cc2)n1, the Potency was 16300 nM (active).

Source: PubChem BioAssay AID588397 (National Center for Advancing Translational Sciences (NCATS), 2011)
% is set by controls: 0 for no effect and ±100 for the full control effect; potency is the fitted concentration of half-maximal effect.
